Peg3 prom inh-1: Peg3 promoter activity inhibition. HeLa PEG-Prom luciferase reporter, luminescence, overnight. inhibition, % at 20 µM. 360,000 compounds, 1.7% hits. AID 588405;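 active = inhibition of at least 50% at 20 µM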
KKLEB cytotox: CF airway cell cytotoxicity counter-screen; activity change (cytotoxicity), % at 5 µM; KKLEB CF airway cells viability, ATPlite luminescence, overnight; active compounds read low; cells stimulated with P. aeruginosa culture filtrate; AID 602141; 360,000 compounds, 0.36% hits;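 active = corrected activity change at or below -50% at 5 µM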
CF NFkB inh: inhibitors of cystic fibrosis induced NF-kB; KKLEB NF-kB-GFP reporter, PAF-induced, GFP fluorescence overnight; inhibition, % at 5 µM; 360,000 compounds, 0.86% hits; AID 588850;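 active = at least 50% inhibition at 5 µM, scaled per plate between neutral and stimulator controls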;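 note: PAF is a Pseudomonas aeruginosa culture filtrate used as stimulus; plate controls were PAF-stimulated DMSO wells for no effect and unstimulated DMSO wells for full effect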
TWEAK-Fn14 inh: TWEAK-Fn14 signaling inhibition; TWEAK-stimulated Fn14 reporter cells, luciferase luminescence, 8 h; inhibition, % at 10 µM; 360,000 compounds, 2% hits; AID 1159606; in the data active = inhibition above about 50%
HIF-2a inh: inhibitors of HIF-2a; 786-0 RCC cells HIF-2a reporter, luciferase luminescence, overnight; inhibition, % at 18.8 µM; 360,000 compounds, 0.72% hits;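 active = inhibition of the luminescence signal of 40% or more relative to plate controls, in a single-dose primary screen at 18.75 µM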
TROY NFkB inh: blocks TROY-dependent signaling in reporter cells. AID 1347056. inhibition, % at 10 µM. Q293 LMP1-TROYcd NF-kB luciferase reporter, 4 h. 360,000 compounds, 0.98% hits;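 active = compounds whose plate-normalised and pattern-corrected inhibition of the luciferase reporter signal at the single screening dose is 50% or more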
Peg3 prom inh-2: Peg3 promoter inhibition confirmation. HeLa PEG-Prom luciferase reporter, luminescence, overnight. shares compounds with Peg3 prom inh-1. inhibition, % at 20 µM. 1,300 compounds, 84% hits;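 active = at 20 µM dose, 40% or more inhibition averaged across four replicates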
* hit, by the source's call; nt = no result shown. Sampled rows, rich in hits. Any-hit rate of the full collection: about 3.9%.

SMILES | Peg3 prom inh-1 | KKLEB cytotox | CF NFkB inh | TWEAK-Fn14 inh | HIF-2a inh | TROY NFkB inh | Peg3 prom inh-2
CCCN=C1NC(=O)C(CC(=O)NCCc2ccccc2)S1 (stereo unspecified) | 9.1 | 18.9 | 5.1 | 1.7 | 13.1 | 4.4 | nt
O=C1CCCc2c1nc(-c1ccco1)n2O | 14.5 | -4.5 | -2.6 | -1.5 | 4.5 | 7.0 | nt
Cc1ccc(CN2CCN(CC(=O)NCCCN3CCN(c4ccc(F)cc4)CC3)C2=O)cc1 | 26.2 | 7.0 | -7.9 | 14.6 | 9.7 | 1.3 | nt
Cc1cccc(C(=O)N2CCN(c3ccc(N4CCOCC4)nn3)CC2)c1 | -6.7 | 22.4 | -14.3 | 2.3 | 5.7 | 8.2 | nt
Cn1nc2c3cc(F)ccc3n(Cc3ccc(F)cc3)cc-2c1=O | 31.2 | -1.1 | 7.7 | 13.3 | 17.6 | -20.8 | nt
CCOc1cc(CNCCO)cc(Br)c1OCc1ccccc1Cl | 105.8* | -5.7 | 13.4 | -1.9 | 8.3 | 14.8 | 74.2*
Cc1ccc(NC2=CC(=O)CC(C)(C)C2)cc1C | -1.1 | -6.1 | 20.6 | -12.4 | -2.0 | -26.4 | nt
CCOC(=O)C1CCN(c2cc3c(cc2NC(=O)c2ccccc2OCC)n(C)c(=O)n3C)CC1 | 51.4* | -3.2 | 19.1 | 28.5 | 9.3 | 22.4 | 45.4*
Cc1cc(Cl)n2ncc(-c3ccccc3)c2n1 | 86.7* | -7.3 | 10.0 | 0.6 | -156.1 | -0.6 | 68.1*
Cc1ccccc1NC(=S)N(C)CCc1ccccn1 | 6.5 | 0.9 | 0.6 | -17.0 | 3.5 | 39.6 | nt
CC1(C)CC(=O)C2=C(C1)N(c1ccc(F)cc1)C(=O)C2(O)C(F)(F)F (stereo unspecified) | 2.4 | 2.1 | -3.8 | -5.0 | 10.4 | -2.9 | nt
CCN(CC)CCNc1cccc2sc3ccccc3c(=O)c12 | 100.8* | -8.7 | -12.6 | -21.8 | 4.9 | -33.5 | 68.2*
Cc1ccc(NC(=O)Nc2ccnc(-c3cccnc3)n2)cc1 | 87.8* | 7.0 | -13.7 | 20.7 | -125.9 | -23.3 | 67.1*
CN(C)c1ccc(C=c2c3ccccc3n3c2cc(-c2ccccc2)[n+]3C)cc1 | 104.0* | -22.3 | -144.9 | 96.7* | 90.2* | 52.8* | 97.8*
CC1(C)Cc2c(c(N3CCOCC3)nc3sc4c(=O)[nH]cnc4c23)CS1 | 9.1 | -14.5 | 35.1 | -16.0 | 7.2 | 1.6 | nt
Cc1ccc(C(=O)N(CCCN(C)C)c2nc3ccc(Cl)cc3s2)cc1C | 56.4* | -21.3 | 30.7 | -22.3 | -28.9 | -55.3 | 92.7*
COc1cc(C(=O)NCc2ccc(-c3nc4ccccc4s3)cc2)cc(OC)c1OC | -126.6 | -20.3 | 22.0 | -40.0 | -113.8 | -16.3 | nt
COc1cc(OC)cc(C(=O)Nc2ccccc2-c2nnn(CC(=O)Nc3cc(C)on3)n2)c1 | 71.0* | -6.9 | 17.1 | -19.1 | 7.5 | 0.6 | 19.2
COc1ccc2nc(Nc3nc(CSc4nnnn4-c4ccccc4)cc(=O)[nH]3)nc(C)c2c1 | 73.7* | -46.5 | 22.9 | 56.6* | 4.7 | 23.0 | 43.5*
CCOC(=O)c1ccc(NC(=O)C2CCCN(S(=O)(=O)c3ccc(F)cc3)C2)cc1 (stereo unspecified) | 73.7* | 6.9 | -14.0 | 57.5* | 19.4 | 45.1 | 56.3*
COc1ccc(NC(=O)c2cc(-c3ccccn3)nc3ccccc23)cc1S(=O)(=O)N(C)C | 61.3* | 5.8 | 24.5 | 16.9 | -2.5 | 13.1 | 54.5*
c1ccc(C2CC(c3ccccc3)n3c(nc4ccccc43)N2)cc1 (stereo unspecified) | 75.8* | -7.5 | -8.0 | -3.8 | -8.0 | -20.7 | 5.9
CCC(=O)N1CCN(c2nc(CC)nc3sc4c(c23)CCCC4)CC1 | 2.8 | -13.9 | 12.4 | 3.3 | 14.5 | -17.8 | nt
COc1cc(C(=O)NC(=S)NNC(=O)c2ccc3c(c2)OCO3)cc(OC)c1OC | 19.1 | 7.0 | -3.0 | -36.5 | 12.8 | -18.7 | nt
OC[C@H]1O[C@@H](n2cnc3c(Nc4ccccc4)ncnc32)[C@H](O)[C@@H]1O | -85.7 | -21.2 | 23.3 | -43.4 | -126.4 | -23.7 | nt
SMILES | Peg3 prom inh-1 | KKLEB cytotox | CF NFkB inh | TWEAK-Fn14 inh | HIF-2a inh | TROY NFkB inh | Peg3 prom inh-2
Clc1ccccc1CN(Cc1ccccc1)c1ncnc2nc[nH]c12 | 35.1 | -11.9 | 12.7 | 6.4 | 23.1 | 26.5 | nt
CCN(CC)c1ccc(NC(=O)Cn2c(C(C)NC(=O)c3ccccc3)nc3ccccc32)cc1 (stereo unspecified) | 78.5* | -5.1 | -2.1 | -20.0 | -3.3 | 6.5 | 10.0
CC(C)N1C/C(=C/c2ccsc2)C(=O)/C(=C/c2ccsc2)C1 | 103.3* | 8.2 | -53.5 | 14.2 | 29.5 | 18.3 | 35.4
CC(=O)c1c(C)[nH]c(C2=NNC(=NC(C)(C)C)SC2)c1C | -255.2 | -6.6 | 4.5 | 9.7 | -161.7 | -7.5 | nt
COc1ccc(CCNC(=O)c2cc3c(=O)n4ccccc4nc3n(C3CCCCC3)c2=N)cc1 | 87.7* | -28.6 | 21.5 | -14.1 | 6.9 | 9.1 | 53.9*
CC(=NNC(=S)N1CCN(C2CCCCCC2)CC1)c1ccccn1 | 102.2* | -2.3 | 5.7 | -7.6 | -17.3 | -1.7 | 98.5*
Cc1ccc(/C=C/S(=O)(=O)NCCC(=O)NCc2ccc(F)cc2)cc1 | 17.9 | 20.4 | -12.4 | 16.3 | 11.6 | -12.7 | nt
Cc1cc(NC(=O)CSc2nnc(C3CC3)n2-c2ccccc2)no1 | -0.3 | 3.7 | 12.1 | 5.6 | 8.9 | -14.2 | nt
CC1(Cc2cc(Cl)ccc2C(F)(F)F)C(=O)Nc2ccc(OC(F)(F)F)cc21 (stereo unspecified) | 52.0* | -1.0 | -13.0 | 10.6 | 10.0 | 20.3 | 12.7
Clc1ccccc1-c1cccc2nccn12 | -29.1 | -15.0 | 25.5 | 36.2 | -22.3 | -2.5 | nt
Cc1ccc(F)cc1-c1cc2nc(NCCCN(C)C)n(C)c(=O)c2s1 | 70.0* | 16.9 | 3.3 | -6.2 | -6.3 | 4.0 | 48.3*
COc1ccc(-n2ncc3c(N(C)C4CCCCC4)ncnc32)cc1 | 71.4* | -79.2* | 11.4 | 104.5* | 70.3* | 90.8* | 70.6*
Cc1ccc2sc(NC(=O)CSc3nc(C)cc(C)c3C#N)nc2c1 | -274.9 | -23.3 | -9.8 | 0.9 | -210.7 | -9.9 | nt
CC(=O)Nc1cccc(NC(=O)c2ccc3c(c2)CCN3S(=O)(=O)c2ccccc2)c1 | 13.9 | 2.8 | -3.4 | 12.1 | 3.4 | -4.7 | nt
CCOC(=O)/C(=C\c1ccccc1)C(=O)CCN1CCOCC1 | 96.7* | -14.8 | 5.9 | 20.6 | 9.6 | 0.1 | 85.7*
CC1=CC(C)[C@H](/C=N/n2c(=O)[nH]c3c([nH]c4ccc(Br)cc43)c2=O)C(C)C1 (stereo partly specified) | 93.2* | -17.5 | 11.1 | 13.5 | 11.8 | 20.7 | 54.7*
CC(CCl)OC(C)CCl (stereo unspecified) | 3.1 | 4.9 | -5.9 | 2.4 | 7.0 | 0.3 | nt

Bioassay records: PubChem BioAssay, Sanford-Burnham Center for Chemical Genomics
